# Test results taken from the supplement of paper PMC8728848.
# Only a selection was taken, and the strongest signals are over-represented in it overall.
# Tests used:
# Test in all cases: glycan array binding signal (z-score within array); higher = stronger binding
# Conditions in all cases: glycan notation: IUPAC condensed, linker removed
# Gal(b1-3)Gal(b1-4)GlcNAc = test system: Gal(b1-3)Gal(b1-4)GlcNAc
# Outline: (§1)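 Glycan array data came from 3228 arrays in the Consortium for Functional Glycomics database, and only arrays with an available protein sequence were kept. Glycan names were put into IUPAC-condensed notation, and columns mapping to the same glycan were averaged. The binding signal is a within-array Z-score, averaged across arrays of one protein sequence run at different concentrations or buffers and across linkers. A negative Z-score can be read as non-binding.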
# [1] = test system: Gal(b1-3)GalNAc(a1-3)[Fuc(a1-2)]Gal(b1-4)GlcNAc
# Outline: as §1
# Gal(a1-6)Glc = test system: Gal(a1-6)Glc
# Outline: as §1
# [2] = test system: Gal(b1-3)GalNAc(b1-4)[Neu5Gc(a2-3)]Gal(b1-4)Glc
# Outline: as §1
# [3] = test system: Gal(b1-3)GalNAc(b1-4)Gal(b1-4)Glc
# Outline: as §1
# [4] = test system: Gal(b1-3)GalNAc(a1-3)[Fuc(a1-2)]Gal(b1-4)Glc
# Outline: as §1
# Gal(b1-3)GalNAc = test system: Gal(b1-3)GalNAc
# Outline: as §1
# Gal(b1-2)Gal = test system: Gal(b1-2)Gal
# Outline: as §1
# [5] = test system: Gal(b1-3)GalNAc(b1-3)Gal(a1-4)Gal(b1-4)Glc
# Outline: as §1
# Gal(b1-3)GalNAc(b1-3)Gal = test system: Gal(b1-3)GalNAc(b1-3)Gal
# Outline: as §1
substance,measurement,setting,value
Actinohivin (Actinomycete K97),glycan array binding signal (z-score),Gal(b1-3)Gal(b1-4)GlcNAc,-0.14
same,glycan array binding signal (z-score),[1],-0.176
"Wza (Escherichia coli), P0A930",glycan array binding signal (z-score),Gal(a1-6)Glc,3.12
same,glycan array binding signal (z-score),Gal(b1-3)Gal(b1-4)GlcNAc,3.02
"MIC3-MAR1b (Eimeria tenella), B6VCV4",glycan array binding signal (z-score),[2],-0.47
AgI/II Vhelical-GFP (Streptococcus mutans),glycan array binding signal (z-score),Gal(a1-6)Glc,-0.194
same,glycan array binding signal (z-score),[3],-0.139
"SpGH101 (Streptococcus pneumoniae), Q8DR60",glycan array binding signal (z-score),Gal(b1-3)Gal(b1-4)GlcNAc,-0.193
same,glycan array binding signal (z-score),[1],1.71
same,glycan array binding signal (z-score),[4],2.88
same,glycan array binding signal (z-score),Gal(b1-3)GalNAc,8.17
"SiiE (Salmonella typhimurium), A0A0H3NVH0",glycan array binding signal (z-score),Gal(b1-3)Gal(b1-4)GlcNAc,-1.51
LcI (Legionella pneumophila),glycan array binding signal (z-score),Gal(b1-2)Gal,4.02
"GspB (Streptococcus gordonii), Q939N5",glycan array binding signal (z-score),[5],3.02
"BambL (Burhholderia ambifaria), Q0B4G1",glycan array binding signal (z-score),Gal(b1-2)Gal,-0.304
same,glycan array binding signal (z-score),[4],-0.278
Epa22,glycan array binding signal (z-score),Gal(b1-3)GalNAc(b1-3)Gal,2.8
same,glycan array binding signal (z-score),[3],2.6
same,glycan array binding signal (z-score),Gal(b1-3)GalNAc,1.46
